# In PubChem BioAssay (NCI):
# This is part of a sample that, as a whole, favours compounds with a hit. Of some 79,000 tested, about 15% had one in any assay. Values without a mark were called inactive. The source made the active and inactive calls. No stated cut-off is given here; in the data, active means growth inhibition above about 70%; inactive means the rest.
# Legend:
# [1] = NCI Yeast Anticancer Drug Screen. Data for the rad52 strain (AID 147);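 further: 0% = growth of vehicle-treated control cultures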; conditions: S. cerevisiae rad52 mutant growth inhibition, active compounds read high
# How it was run: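 Vehicle-treated cultures served as the reference for growth inhibition of compound-exposed yeast bearing a DNA repair mutation.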
# [2] = NCI Yeast Anticancer Drug Screen. Data for the wt1 strain (AID 149);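 further: 0% = growth of vehicle-treated wt1 cultures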; conditions: S. cerevisiae wt1 strain (SPY 50644) growth inhibition, active compounds read high
# How it was run: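 Readout: yeast growth inhibition, normalised to vehicle controls, in the wt1 strain exposed to test compounds.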
# [3] = NCI Yeast Anticancer Drug Screen. Data for the rad50EPP+ strain (AID 151);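 further: 0% = growth of vehicle-treated control cultures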; conditions: S. cerevisiae rad50 mutant strain, active compounds read high
# How it was run: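 In this screen, rad50EPP+ yeast were exposed to compounds. Growth inhibition was scored against vehicle-treated controls.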
# [4] = NCI Yeast Anticancer Drug Screen. Data for the rad50 strain (AID 155);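 further: 0% = growth of vehicle-only cultures of the same strain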; conditions: S. cerevisiae rad50 strain growth inhibition, active compounds read high
# How it was run: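 Compounds were tested on a yeast strain with an engineered DNA damage repair alteration; the reported value is growth inhibition normalised to vehicle treatment.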
# [5] = NCI Yeast Anticancer Drug Screen. Data for the mec2-1 strain (AID 157); conditions: S. cerevisiae mec2-1 strain, active compounds read high
# How it was run: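 Vehicle-treated cultures served as reference for growth inhibition of compound-exposed mec2-1 yeast.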
# [6] = NCI Yeast Anticancer Drug Screen. Data for the rad14 strain (AID 159);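 further: 0% = growth of vehicle-treated control cultures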; conditions: S. cerevisiae rad14 strain growth inhibition, active compounds read high
# How it was run: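 Compound-treated yeast with a defined DNA-repair lesion; growth inhibition normalised to vehicle-treated cultures.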
# [7] = NCI Yeast Anticancer Drug Screen. Data for the CLN2oe strain (AID 163);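 further: 0% = growth of vehicle-only control cultures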; conditions: S. cerevisiae CLN2oe strain, active compounds read high
# How it was run: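 Inhibition relative to vehicle-treated yeast is reported. Cells: strain with genetic alteration in cell-cycle control, grown with compound.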
# [8] = NCI Yeast Anticancer Drug Screen. Data for the cln2 rad14 strain (AID 165);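 further: 0% = growth equal to vehicle treated cultures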; conditions: S. cerevisiae cln2 rad14 strain, active compounds read high
# How it was run: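 Each compound was tested on cln2 rad14 yeast. Inhibition of growth was calculated against vehicle-exposed controls.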
# [9] = NCI Yeast Anticancer Drug Screen. Data for the bub3 strain (AID 167); conditions: S. cerevisiae bub3 mutant strain, active compounds read high
# How it was run: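 Growth of a checkpoint-deficient yeast mutant is measured after compound exposure. Values represent inhibition relative to vehicle.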
# [10] = NCI Yeast Anticancer Drug Screen. Data for the mlh1 strain (AID 171);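 further: 0% = growth of vehicle-treated control cultures of the same strain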; conditions: S. cerevisiae mlh1 strain growth inhibition, active compounds read high
# How it was run: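 Vehicle-normalised growth inhibition of a repair- or checkpoint-altered yeast strain following compound treatment.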
# [11] = NCI Yeast Anticancer Drug Screen. Data for the sgs1 strain (AID 173);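 further: 0% = growth of vehicle-only control cultures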; conditions: S. cerevisiae sgs1 mutant, active compounds read high
# How it was run: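 Screen format: yeast with repair or checkpoint alterations, compound exposure, growth read relative to vehicle.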
# [12] = NCI Yeast Anticancer Drug Screen. Data for the mlh1 rad18 strain (AID 175); conditions: S. cerevisiae mlh1 rad18 strain growth inhibition, active compounds read high
# How it was run: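 Vehicle-treated cultures served as the reference for growth inhibition in a yeast strain carrying DNA damage repair alterations exposed to each compound.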
# [13] = NCI Yeast Anticancer Drug Screen. Data for the rad18 strain (AID 177); conditions: S. cerevisiae rad18 mutant growth inhibition, active compounds read high
# How it was run: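 Test articles were incubated with altered yeast defective in DNA damage repair. Results are given as inhibition of growth versus vehicle.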
# [14] = NCI Yeast Anticancer Drug Screen. Data for the sgs1 mgt1 strain (AID 161);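 further: 0% = growth of cultures given vehicle only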; conditions: S. cerevisiae sgs1 mgt1 strain, active compounds read high
# How it was run: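 Mutant yeast exposed to compound; growth scored against vehicle-only wells.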
# [15] = NCI Yeast Anticancer Drug Screen. Data for the wt2 strain (AID 169);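 further: 0% = growth of vehicle-treated yeast cultures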; conditions: S. cerevisiae wt2 strain growth inhibition, active compounds read high
# How it was run: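 Inhibition of yeast growth was determined after compound treatment, normalised to controls receiving only vehicle.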
# [16] = at 5.0 µM (retest, dose inferred, filed as 0.5)
# [17] = at 50.0 µM (retest, dose inferred, filed as 5.0)
smiles,measurement,setting,value
CCOC(=O)Nc1ccc2c(c1)Cc1ccccc1-2,growth inhibition,[1]; at 1.2 µM,-11%
same,growth inhibition,[1]; at 3.7 µM,-10%
same,growth inhibition,[1]; at 11.0 µM,-7%
same,growth inhibition,[1]; at 33.0 µM,-5%
same,growth inhibition,[1]; at 100.0 µM,-5%
same,growth inhibition,[2]; at 1.2 µM,-2%
same,growth inhibition,[2]; at 3.7 µM,5%
same,growth inhibition,[2]; at 11.0 µM,11%
same,growth inhibition,[2]; at 33.0 µM,7%
same,growth inhibition,[2]; at 100.0 µM,10%
same,growth inhibition,[3]; at 1.2 µM,-6%
same,growth inhibition,[3]; at 3.7 µM,-13%
same,growth inhibition,[3]; at 11.0 µM,15%
same,growth inhibition,[3]; at 33.0 µM,21%
same,growth inhibition,[3]; at 100.0 µM,21%
same,growth inhibition,[4]; at 1.2 µM,-15%
same,growth inhibition,[4]; at 3.7 µM,-14%
same,growth inhibition,[4]; [16],4%
same,growth inhibition,[4]; at 11.0 µM,-23%
same,growth inhibition,[4]; at 33.0 µM,-22%
same,growth inhibition,[4]; [17],2%
same,growth inhibition,[4]; at 50.0 µM,-9.4%
same,growth inhibition,[4]; at 100.0 µM,-9%
same,growth inhibition,[5]; at 1.2 µM,-4%
same,growth inhibition,[5]; at 3.7 µM,-4%
same,growth inhibition,[5]; [16],1%
same,growth inhibition,[5]; at 11.0 µM,-6%
same,growth inhibition,[5]; at 33.0 µM,-5%
same,growth inhibition,[5]; [17],12%
same,growth inhibition,[5]; at 50.0 µM,-5.5%
same,growth inhibition,[5]; at 100.0 µM,-2%
same,growth inhibition,[6]; at 1.2 µM,0%
same,growth inhibition,[6]; at 3.7 µM,-8%
same,growth inhibition,[6]; at 11.0 µM,1%
same,growth inhibition,[6]; at 33.0 µM,1%
same,growth inhibition,[6]; at 100.0 µM,3%
same,growth inhibition,[7]; at 1.2 µM,-9%
same,growth inhibition,[7]; at 3.7 µM,-12%
same,growth inhibition,[7]; at 11.0 µM,-13%
same,growth inhibition,[7]; at 33.0 µM,-12%
same,growth inhibition,[7]; at 100.0 µM,-7%
same,growth inhibition,[8]; [16],-8%
same,growth inhibition,[8]; [17],-3%
same,growth inhibition,[8]; at 50.0 µM,-19%
same,growth inhibition,[9]; at 1.2 µM,35%
same,growth inhibition,[9]; at 3.7 µM,28%
same,growth inhibition,[9]; [16],49%
same,growth inhibition,[9]; at 11.0 µM,21%
same,growth inhibition,[9]; at 33.0 µM,21%
same,growth inhibition,[9]; [17],88% (active)
same,growth inhibition,[9]; at 50.0 µM,87.2% (active)
same,growth inhibition,[9]; at 100.0 µM,26%
same,growth inhibition,[10]; at 1.2 µM,-14%
same,growth inhibition,[10]; at 3.7 µM,-8%
same,growth inhibition,[10]; at 11.0 µM,-7%
same,growth inhibition,[10]; at 33.0 µM,-7%
same,growth inhibition,[10]; at 100.0 µM,-5%
same,growth inhibition,[11]; at 1.2 µM,-18%
same,growth inhibition,[11]; at 3.7 µM,-12%
same,growth inhibition,[11]; at 11.0 µM,-4%
same,growth inhibition,[11]; at 33.0 µM,3%
same,growth inhibition,[11]; at 100.0 µM,0%
same,growth inhibition,[12]; [16],-11%
same,growth inhibition,[12]; [17],-25%
same,growth inhibition,[12]; at 50.0 µM,16.4%
same,growth inhibition,[13]; at 1.2 µM,-11%
same,growth inhibition,[13]; at 3.7 µM,-7%
same,growth inhibition,[13]; at 11.0 µM,-4%
same,growth inhibition,[13]; at 33.0 µM,-6%
same,growth inhibition,[13]; at 100.0 µM,-10%
S=c1nc(Cl)cc2[nH]c(Cl)cn12,growth inhibition,[1]; at 1.2 µM,2%
same,growth inhibition,[1]; at 3.7 µM,6%
same,growth inhibition,[1]; at 11.0 µM,14%
same,growth inhibition,[1]; at 33.0 µM,43%
same,growth inhibition,[1]; at 100.0 µM,93% (active)
same,growth inhibition,[2]; at 1.2 µM,-3%
same,growth inhibition,[2]; at 3.7 µM,-3%
same,growth inhibition,[2]; at 11.0 µM,-2%
same,growth inhibition,[2]; at 33.0 µM,13%
same,growth inhibition,[2]; at 100.0 µM,42%
same,growth inhibition,[3]; at 1.2 µM,4%
same,growth inhibition,[3]; at 3.7 µM,18%
same,growth inhibition,[3]; at 11.0 µM,44%
same,growth inhibition,[3]; at 33.0 µM,89% (active)
same,growth inhibition,[3]; at 100.0 µM,98% (active)
same,growth inhibition,[5]; at 1.2 µM,3%
same,growth inhibition,[5]; at 3.7 µM,4%
same,growth inhibition,[5]; [16],-46%
same,growth inhibition,[5]; at 11.0 µM,13%
same,growth inhibition,[5]; at 33.0 µM,24%
same,growth inhibition,[5]; [17],-8%
same,growth inhibition,[5]; at 50.0 µM,82.5% (active)
same,growth inhibition,[5]; at 100.0 µM,80% (active)
same,growth inhibition,[6]; at 1.2 µM,1%
same,growth inhibition,[6]; at 3.7 µM,-1%
same,growth inhibition,[6]; at 11.0 µM,10%
same,growth inhibition,[6]; at 33.0 µM,20%
same,growth inhibition,[6]; at 100.0 µM,59%
same,growth inhibition,[14]; [16],-61%
same,growth inhibition,[14]; [17],3%
same,growth inhibition,[14]; at 50.0 µM,47.4%
same,growth inhibition,[8]; [16],-57%
same,growth inhibition,[8]; [17],-39%
same,growth inhibition,[8]; at 50.0 µM,76.6% (active)
same,growth inhibition,[9]; at 1.2 µM,-4%
same,growth inhibition,[9]; at 3.7 µM,-3%
same,growth inhibition,[9]; [16],-30%
same,growth inhibition,[9]; at 11.0 µM,9%
same,growth inhibition,[9]; at 33.0 µM,30%
same,growth inhibition,[9]; [17],44%
same,growth inhibition,[9]; at 50.0 µM,78.5% (active)
same,growth inhibition,[9]; at 100.0 µM,94% (active)
same,growth inhibition,[15]; at 1.2 µM,2%
same,growth inhibition,[15]; at 3.7 µM,3%
same,growth inhibition,[15]; at 11.0 µM,5%
same,growth inhibition,[15]; at 33.0 µM,11%
same,growth inhibition,[15]; at 100.0 µM,83% (active)
same,growth inhibition,[10]; at 1.2 µM,8%
same,growth inhibition,[10]; at 3.7 µM,1%
same,growth inhibition,[10]; at 11.0 µM,5%
same,growth inhibition,[10]; at 33.0 µM,19%
same,growth inhibition,[10]; at 100.0 µM,90% (active)
same,growth inhibition,[11]; at 1.2 µM,3%
same,growth inhibition,[11]; at 3.7 µM,3%
same,growth inhibition,[11]; at 11.0 µM,15%
same,growth inhibition,[11]; at 33.0 µM,42%
same,growth inhibition,[11]; at 100.0 µM,99% (active)
same,growth inhibition,[12]; [16],-117%
same,growth inhibition,[12]; [17],10%
same,growth inhibition,[12]; at 50.0 µM,96.5% (active)
same,growth inhibition,[13]; at 1.2 µM,1%
same,growth inhibition,[13]; at 3.7 µM,3%
same,growth inhibition,[13]; at 11.0 µM,14%
same,growth inhibition,[13]; at 33.0 µM,44%
same,growth inhibition,[13]; at 100.0 µM,96% (active)
